For 90 compounds, survival results are on record in PubChem BioAssay AID463173 (ICCB-Longwood Screening Facility, Harvard Medical School, 2010).

Structures are written as SMILES. Hit rate of the full screen: of about 52,000 compounds, about 4,300 (8.3%) were called active. The sample holds actives, similar compounds and a random draw of the others, so the mix is not that of the screen. Cut-off read from the data, not from the text of the source: active = survival mostly below about 52% (no sharp cut-off); inactive = mostly above about 56%.

The subject of the test is DeltatarO mutant. The experiment in a line: growth inhibition of S. aureus wild type versus tarO mutant, primary screen, teichoic acid synthesis inhibitors, RN4220, OD600 (AID 463173). The conditions noted are these: OD600, 18 h, stronger effect = lower value, screened at 18.75 µg/mL (by protocol).
`Cc1ccc(NC(=O)c2c3c(nc4ccccc24)C(=O)N(C2CCCCC2)C3)cc1F`: the survival was 102% (inactive).

Regarding `CCCCN1C(=O)C(O)(c2c[nH]c3ccccc23)c2cc(Br)ccc21` (stereo not given), the survival was 50% (inactive).

Turning to `Cc1ccc2nc(-c3ccc(NC(=O)COc4ccccc4)cc3)sc2c1`, the survival is 68% (inactive).

On to `COc1ccccc1Cn1c(C2CC(=O)N(c3ccccc3OC)C2)nc2ccccc21` (stereo not given), for which the survival is 49% (inactive).

Regarding `CCCCOc1cccc(C(=O)N(Cc2ccc(Cl)cc2)C2CCS(=O)(=O)C2)c1` (stereo not given), the survival is 54% (inactive).

As for `Cc1ccc(NC(=O)CCSc2nc(-c3ccco3)cc(C(F)(F)F)n2)cc1F`, the survival was 48% (inactive).

`CCCNC(=O)C1CCC(Cn2c(=O)c3sccc3n(CC(=O)N3CCCC3)c2=O)CC1` (stereo not given): the survival was 67% (inactive).

For `CCN(c1ccc(Cl)cc1)S(=O)(=O)c1nnc(NC(=O)C2CCCCC2)s1`, the survival was 74% (inactive).

With `CCc1ccccc1NC(=O)CCCN1C(=O)CCn2nc(-c3cn(C)c4ccccc34)cc21`, the survival is 130% (inactive).

As for `CCOC(=O)c1c(C)n(-c2ccccc2)c2ccc(OC(=O)c3ccccc3Cl)cc12`, the survival was 54% (inactive).

Take `COc1ccc(CNCCC(c2ccc3c(c2)OCO3)c2ccccc2OC)cc1` (stereo not given): the survival was 1% (active).

Turning to `CN1CCN(C2(CNC(=O)c3ccc([N+](=O)[O-])cc3)CCCCC2)CC1`, the survival is 102% (inactive).

Consider `CC(=O)c1ccc(NC(=O)CC2Nc3cccc4cccc(c34)NC2=O)cc1` (stereo not given), for which the survival was 72% (inactive).

Regarding `O=C(Nc1ccc(F)cc1)c1cccc(N2CCCS2(=O)=O)c1`, the survival is 70% (inactive).

Consider `Cc1nc(N2CCN(C(=O)c3ccco3)CC2)c2c3c(sc2n1)CC(C(C)(C)C)CC3` (stereo not given), for which the survival is 77% (inactive).

Regarding `COC(=O)c1sc(N2C(=O)c3oc4ccccc4c(=O)c3C2c2ccc(O)cc2)nc1C` (stereo not given), the survival is 121% (inactive).

Regarding `Cc1ccc(-c2c(C(=O)N(C)Cc3ccccc3)oc(=O)c3ccccc23)cc1`, the survival was 24% (active).

On to `CCNC(=O)c1ccc(NC(=O)N2CCCCc3ccccc32)cc1`, for which the survival is 102% (inactive).

`CCc1ccc(-c2nc(CN3CCCC(C(=O)NCc4ccc(C)cc4)C3)c(C)o2)cc1` (stereo not given): the survival is 73% (inactive).

In the case of `CCOc1ccc(-n2c(=O)c3c(C)c(C)sc3n(Cc3cc(=O)n4cc(Cl)ccc4n3)c2=O)cc1`, the survival is 69% (inactive).

Regarding `CCOC(=O)C1CCCN(S(=O)(=O)c2cc3c4c(c2)CC(=O)N4CCC3)C1` (stereo not given), the survival is 93% (inactive).

Consider `CCOC(=O)c1cc2c(=O)n3ccccc3nc2n(CC2CCCO2)c1=NC(=O)c1ccc(F)cc1` (stereo not given), for which the survival was 54% (inactive).

Turning to `COc1ccccc1CCNC(=O)c1ccc2c(c1)c(C)c(C)n2C`, the survival is 95% (inactive).

As to `COc1ccc(NC(=O)c2cc3c(=O)n(Cc4cccs4)ccc3nc2C)cc1`, the survival is 75% (inactive).

For the compound `O=C(NCCC1=CCCCC1)c1ccc2c(c1)ncn2-c1cccc(Cl)c1`, the survival was 98% (inactive).

Turning to `O=C(COc1ccccc1-c1nc(-c2ccccc2)no1)Nc1cccc([N+](=O)[O-])c1`, the survival was 34% (active).

On to `O=S(=O)(Nc1cccc(C(F)(F)F)c1)c1ccc(-c2cnc(C3CC3)o2)cc1`, for which the survival was 91% (inactive).

Regarding `Cc1ccc(NC(=O)Cn2nnc3sc4c(c3c2=O)CCCC4)c(C)c1`, the survival is 86% (inactive).

As to `Cc1cccc(NC(=O)CSc2ncc(-c3ccccc3)[nH]2)c1C`, the survival was 51% (inactive).

With `COc1ccc(CNC(=O)c2nc(SCc3ccccc3F)ncc2Cl)cc1`, the survival is 81% (inactive).

As for `CCOC(=O)c1cnc2ccc(C(=O)OC)cc2c1Nc1ccccc1CC`, the survival is -3% (active).

Turning to `Cc1nc2ccn(Cc3ccco3)c(=O)c2cc1C(=O)N1CCN(c2ccc(F)cc2)CC1`, the survival is 135% (inactive).

Consider `Cn1c(NCCN)nc2c1c(=O)n(Cc1ccccc1)c(=O)n2C`, for which the survival was 50% (inactive).

Take `COc1cccc(OCc2nc3ccccc3n2Cc2ccccc2)c1`: the survival was 62% (inactive).

On to `Cc1ccc(OCCCC(=O)Nc2sc3c(c2C(N)=O)CCC(C)C3)cc1` (stereo not given), for which the survival is 159% (inactive).

On to `Cc1cccc(NC(c2ccccc2C)c2ccc3ccc(C)nc3c2O)n1` (stereo not given), for which the survival is 0% (active).

For `C=CCNC(=O)CN1CCC(n2nnc3cc(C(F)(F)F)ccc32)CC1`, the survival was 79% (inactive).

In the case of `COc1ccc(-n2nc3c(N4CCCC(C(=O)NCc5ccccc5C)C4)nnc(C)c3c2C)cc1` (stereo not given), the survival is 90% (inactive).

`Cc1ccccc1OCC(=O)Nc1sc2c(c1C(=O)OC(C)C)CCCC2`: the survival was 77% (inactive).

With `O=S(=O)(Nc1ccc(-c2nc3ccccc3o2)cc1)c1ccccc1`, the survival is 24% (active).

In the case of `Cc1cc(C)c(NC(=O)Cc2csc(C)n2)c(Cl)c1`, the survival is 48% (inactive).

As to `COc1cc(CNc2ccc3[nH]c(=O)[nH]c3c2)cc(Cl)c1OCc1ccc(F)cc1`, the survival is 76% (inactive).

In the case of `O=C(Cn1c2ncccc2c(=O)n1-c1ccccc1)Nc1cccc(C(F)(F)F)c1`, the survival is 67% (inactive).

Regarding `COc1ccc(CCNC(=O)c2cc(-c3ccc(C)c(C)c3)nc3ccccc23)cc1OC`, the survival is 120% (inactive).

With `Cc1ccc(-n2nc3c(=O)n(CCCC(=O)NC(C)c4ccccc4)nc(C)c3c2C)cc1` (stereo not given), the survival is 67% (inactive).

As to `COc1cc(OC)c(NC(=O)C(C)n2nc(-c3ccc(C)c(C)c3)ccc2=O)cc1Cl` (stereo not given), the survival was 64% (inactive).

For `CC(C)c1ccc(NC(=O)Nc2csc3c2CCCC3)cc1`, the survival is 13% (active).

With `COc1ccc(-n2c(=O)[nH]c3cc(C(=O)NCCc4ccccc4)ccc3c2=O)cc1OC`, the survival was 94% (inactive).

On to `COc1cccc(CC(=O)Nc2ccc(-c3nc4ccccc4s3)cc2Cl)c1`, for which the survival was 69% (inactive).

With `O=C(Nc1nc2n(n1)C(c1ccccc1)C=C(c1ccccc1)N2)c1ccc(Cl)c([N+](=O)[O-])c1` (stereo not given), the survival was 63% (inactive).

As to `CCc1ccc(C2CC(=O)Nc3cc4c(cc32)OCO4)cc1` (stereo not given), the survival was 59% (inactive).

As to `CCCOc1cccc(C2c3c(oc4ccc(F)cc4c3=O)C(=O)N2c2nc(C)c(C(C)=O)s2)c1` (stereo not given), the survival is 65% (inactive).

As to `CCOc1ccc(NC(=O)NC(C)c2c(-n3cccc3)sc3c2CCN(CC)C3)cc1` (stereo not given), the survival was 96% (inactive).

Consider `CCOC(=O)COc1ccc(/C=C(\C#N)c2nc3ccc(C)cc3[nH]2)cc1OC`, for which the survival was 43% (active).

Take `Cc1ccc(Cl)cc1N1CCN(C(=O)Cn2ncc3c4ccccc4n(C)c3c2=O)CC1`: the survival was 54% (inactive).

Take `Cc1ccc(-c2nc(CS(=O)CC(=O)N3CCN(c4ccccc4)CC3)c(C)o2)cc1` (stereo not given): the survival was 62% (inactive).

Take `CCOC(=O)c1c(NC(=O)C(C)Sc2cn(CCNC(=O)c3ccc(OCC)cc3)c3ccccc23)sc2c1CCC2` (stereo not given): the survival was 92% (inactive).

For the compound `CN(Cc1ccccc1)C(=O)c1cc(-c2cccc(Cl)c2)on1`, the survival is -15% (active).

Take `Cc1ccc(NC(=O)c2ccc3nc(Cc4ccccc4)oc3c2)cc1F`: the survival is 25% (active).

On to `Cn1c(NCc2ccccc2F)nc2ccccc21`, for which the survival is 93% (inactive).

As to `O=C(Nc1nnc(S(=O)(=O)N2CCCc3ccccc32)s1)c1ccccc1`, the survival was 27% (active).

On to `O=C(CN1CCSc2ccccc21)N1CCN(c2ccc(F)cc2)CC1`, for which the survival was 88% (inactive).

Consider `Cc1nc(SCC(=O)Nc2ccc(Br)cc2)[nH]c(=O)c1Cc1ccccc1`, for which the survival is 59% (inactive).

For the compound `CCOc1ccc(CN(CCc2ccc3c(c2)OCO3)Cc2cc(OC)c(OC)cc2OC)cc1`, the survival is 44% (inactive).

Regarding `Cc1noc2ncnc(N3CCCC(C(=O)NCCC(C)C)C3)c12` (stereo not given), the survival is 88% (inactive).

As for `Cc1nnc(SCC#N)n1C`, the survival was 92% (inactive).

Take `Fc1ccc(Nc2c(-c3ccccn3)nc3ccc(Cl)cn23)cc1`: the survival was 65% (inactive).

Regarding `CC(C)Cn1c(C2CC(=O)N(c3ccccc3Cl)C2)nc2ccccc21` (stereo not given), the survival was 101% (inactive).

Regarding `Cc1ccc(NC(=O)CSc2nc3c(sc4ccccc43)c(=O)n2CCCC(=O)NC2CCCC2)cc1C`, the survival was 87% (inactive).

With `CCn1ccc2cc(S(=O)(=O)N3CCCN(C(=O)Nc4ccccc4OC)CC3)ccc21`, the survival was 80% (inactive).

`CCCNC(=O)c1ccc2c(c1)sc1nc(-c3ccc(C)cc3)cn12`: the survival was 89% (inactive).

Turning to `COc1ccccc1OC(C)C(=O)Nc1cccc(-c2nc3ccccc3o2)c1` (stereo not given), the survival was 18% (active).

Regarding `CCn1ccc2cc(S(=O)(=O)N3CCC(C(=O)NCC(C)c4ccccc4)CC3)ccc21` (stereo not given), the survival was 94% (inactive).

With `COc1cccc2c1Oc1ncccc1N(C(=O)Nc1ccc(F)c(Cl)c1)C2`, the survival was 135% (inactive).

For `CC(C)c1ccc(-c2noc(C3CCCN(C(=O)c4ccccc4)C3)n2)cc1` (stereo not given), the survival is 86% (inactive).

Take `CCOc1ccc(-n2c(SC(C)C(=O)OC)nc3c([nH]c4ccccc43)c2=O)cc1` (stereo not given): the survival was 0% (active).

For `Cc1c(C(=O)O)oc2c1-c1nn(Cc3ccccc3Cl)cc1CC2`, the survival was 80% (inactive).

Take `CCOC(=O)c1cc(-c2ccccc2)n(-c2cccc(C(=O)Nc3cccc(F)c3)c2)c1C`: the survival was 135% (inactive).

Consider `CCOc1cccc2cc(-c3cn4c(n3)sc3cc(C)ccc34)c(=O)oc12`, for which the survival is -4% (active).

With `CN(C(=S)SCC1=CCS(=O)(=O)C1)C1CCS(=O)(=O)C1` (stereo not given), the survival was 94% (inactive).

Turning to `Cc1cc(C)c(NS(=O)(=O)c2ccc(-c3coc(C)n3)cc2)c(C)c1`, the survival is 94% (inactive).

For `Cc1ccc(-c2cc(C(F)(F)F)n3nc(-c4cccc(Br)c4)cc3n2)cc1`, the survival was 46% (active).

Consider `COc1cc(N2C(=O)CSC23C(=O)N(C)c2ccccc23)cc(OC)c1OC` (stereo not given), for which the survival was 66% (inactive).

For `CCOc1ccc(-c2nc3ccccc3c(=O)o2)cc1`, the survival was 68% (inactive).

For `O=C(O)C1CSC2c3ccccc3C(=O)N12` (stereo not given), the survival was 103% (inactive).

In the case of `Cc1cc(C)cc(-n2c(SCC(=O)N3CCCCC3)nc3c([nH]c4ccccc43)c2=O)c1`, the survival is 88% (inactive).

With `Cc1ccc(-n2ncc(C(=O)NCc3ccco3)c2C2CCN(C(=O)OC(C)(C)C)CC2)c(C)c1`, the survival was 25% (active).

In the case of `CCCN(CCC)C(=O)Cn1c(=O)n(-c2ccc(CC)cc2)c(=O)c2c3c(sc21)CCC3`, the survival was 110% (inactive).

For the compound `O=[N+]([O-])c1cc(-c2nc(-c3ccccc3)no2)ccc1NCc1ccco1`, the survival is 64% (inactive).

In the case of `COc1cc2cc(CN(Cc3ccc4c(c3)OCO4)C(=O)NCc3ccccc3)c(=O)[nH]c2cc1OC`, the survival was 102% (inactive).
